Screening data (PubChem BioAssay)
hgDAF12 agonist – H. glycines DAF-12 receptor agonists, primary screen, cell-based, luminescence, HEK293, GAL4 fusion, UAS-luciferase; Nuclear hormone receptor DAF-12 (Heterodera glycines), GAL4 fusion; HEK293 GAL4-hgDAF12 UAS-luciferase reporter, agonist luminescence; normalized to butyrate control; activation, % at 6.8 µM; hit rate 1.8% among 370,000;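 active = activation above a cutoff set at the mean of all screened compounds plus 3 SD, cut at about 10% in these data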
DAX1 inh-1 – DAX1 (NR0B1) inhibitors on StAR promoter, primary screen, cell-based, luminescence, SF-1 (NR5A1), full-length DAX-1; HEK293T StAR-luciferase reporter, SF-1/DAX-1 repression relief; hit rate 1.1% among 370,000; inhibition, % at 6.8 µM;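 active = inhibition above the mean over all tested compounds plus 3 SD, cut at about 3.6% in these data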;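 also: higher inhibition means more luminescence from relief of DAX-1 repression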
AHR act – AHR activators, primary screen, cell-based, luminescence, luciferase reporter, human; Aryl hydrocarbon receptor (Homo sapiens), P35869; AHR-responsive luciferase reporter cells; activation, % at 5 µM; hit rate 2.5% among 320,000; in the data active = activation above about 47%
ssDAF-12 act – S. stercoralis DAF-12 nuclear receptor activators, primary screen, cell-based, luminescence, HEK293, GRIP1 co-expression, lit1-tk-luc. hit rate 1% among 370,000. activation, % at 6.8 µM. HEK293 ssDAF-12/GRIP1 lit1-tk-luc reporter; % of 3 µM dafachronic acid response. Nuclear hormone receptor DAF-12 (Strongyloides stercoralis);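 active = activation above the mean over all tested compounds plus 3 SD, cut at about 0.9% in these data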
hcDAF-12 act – H. contortus DAF-12 nuclear receptor activators, primary screen, cell-based, luminescence, HEK293, lit1-tk-luc reporter | HEK293 hcDAF-12 lit1-tk-luc reporter; 0% DMSO, 100% Δ7-dafachronic acid | activation, % at 6.8 µM | AID 652067, 2013 | hit rate 1.4% among 370,000;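 active = activation above the mean of all tested compounds plus 3 SD, cut at about 5.5% in these data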
DAX1 inh-2 – DAX1 (NR0B1) inhibitors, primary screen, cell-based, HEK293, Gal4-DAX1, luciferase luminescence. HEK293 Gal4-DAX1 luciferase reporter. inhibition, % at 6.75 µM. hit rate 0.99% among 340,000;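 active = inhibition above the mean over all tested compounds plus 3 SD, cut at about 4.2% in these data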;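 also: inhibition shows as a rise in luminescence from relieved DAX1 repression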
AHR act confirm – AHR activators, confirmation, cell-based, luminescence, luciferase reporter, human; shares compounds with AHR act; human cells, AHR-responsive luciferase reporter; activation, % at 9 µM; hit rate 87% among 2,300; AID 2845, 2010; in the data active = activation above about 49%;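 also: HepG2 hepatoma cells carrying a DRE-driven firefly luciferase reporter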
PXR counter – human PXR activators, counter-screen for AHR activator project, cell-based, luciferase luminescence. shares compounds with AHR act. cell-based PXR reporter. activation, % at 11.6 µM. hit rate 88% among 2,300. AID 434939, 2010; in the data active = activation above about 11%;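 also: human hepatoma DPX-2 cells expressing full-length human PXR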
Target sequence (O75469 whole entry, looked up): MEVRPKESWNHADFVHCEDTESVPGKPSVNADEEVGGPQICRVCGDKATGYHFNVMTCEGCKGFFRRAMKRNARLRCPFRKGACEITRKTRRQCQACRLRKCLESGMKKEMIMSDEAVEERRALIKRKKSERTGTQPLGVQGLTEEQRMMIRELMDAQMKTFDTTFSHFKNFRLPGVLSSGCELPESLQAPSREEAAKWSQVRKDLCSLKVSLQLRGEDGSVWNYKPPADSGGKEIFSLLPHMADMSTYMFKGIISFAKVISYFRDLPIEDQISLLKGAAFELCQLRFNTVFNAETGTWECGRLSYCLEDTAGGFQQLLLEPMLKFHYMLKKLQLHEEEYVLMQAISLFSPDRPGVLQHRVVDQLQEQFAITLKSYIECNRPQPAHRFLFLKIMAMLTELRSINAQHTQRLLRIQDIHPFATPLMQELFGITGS
Numbers stand for hits; i = inactive; nt = no result shown; + = active, no number. Compounds with a hit are over-represented: about 5.7% of the library has one in this group of screens.

SMILES	hgDAF12 agonist	DAX1 inh-1	AHR act	ssDAF-12 act	hcDAF-12 act	DAX1 inh-2	AHR act confirm	PXR counter
O=C1N=C(N2CCOCC2)S/C1=C\c1cccs1	i	i	i	i	i	i	nt	nt
CCn1c2ccccc2c2cc(NC(=O)CSc3nnnn3-c3ccccc3)ccc21	i	i	82	i	i	i	133	+
COc1ccccc1-c1nnc(N)s1	i	i	i	i	i	i	nt	nt
CCOc1ccccc1C(=O)Nc1nnc(CC)s1	i	i	96	i	i	i	70	22
CCc1ccc(/C=N/NC(=O)c2c[nH]c3ccccc23)s1	i	i	85	i	i	i	i	42
CN(C)S(=O)(=O)c1cccc(C(=O)Nc2cc(Cl)ccc2O)c1	i	i	84	i	i	i	i	90
C=CCOn1c(C)c(C(C)=O)c2c3no[n+]([O-])c3ccc21	i	i	111.2	i	i	i	77.8	84.9
COc1cccc(NC(=O)N2CCCC2C(=O)NCc2ccco2)c1 (centres undefined)	i	i	i	i	i	i	nt	nt
CCOc1ccc(NC(=O)c2cc(Cl)nc3ccccc23)cc1	i	i	94.9	i	i	4.3	91.2	11.1
COc1ccc(Cl)cc1NC(=O)c1cccnc1	i	i	88.3	i	i	i	107.1	11.2
CCOc1ccc(-c2c(C(=O)N/N=C(\C)c3cccnc3)nnn2-c2nonc2N)cc1	i	i	91	i	i	i	94	33
COc1cc(NC(=O)c2ccc(F)cc2)c(OC)cc1Cl	i	i	86.4	i	i	i	102.7	20.2
CCC(=O)Nc1ccc(-c2nc3ccccc3c(=O)o2)cc1	i	i	nt	i	i	i	nt	nt
Cn1ncc(Cl)c1C(=O)Nc1sc2c(c1C(N)=O)CCC2	i	i	121.1	i	i	i	96.4	136.6
N#Cc1sc2nc(N3CCCCC3)c3c(c2c1N)CCCC3	i	i	i	i	i	i	nt	nt
Cc1nc(NCc2ccccc2)sc1C(=O)Nc1ccccc1	i	i	i	i	i	i	nt	nt
Cc1ccc(-c2csc(N3CCN(c4cc5c(cc4Cl)nc(C(C)N)n5CCCO)CC3)n2)cc1 (centres undefined)	i	i	i	i	i	i	nt	nt
Cc1occc1C(=O)N/N=C/c1c[nH]c2ccccc12	nt	nt	123	nt	nt	i	112	23
O=C(Nc1ccc(Cl)cc1)c1ccc2snnc2c1	11	i	129	i	6.2	i	103	26
O=C(CN(Cc1cccs1)C(=O)c1csnn1)NC1CCCC1	i	i	i	i	i	i	nt	nt
CCn1c(C)c(C(C)=O)c(SC)nc1=S	i	i	i	i	i	i	nt	nt
CN1CCN(C(=O)c2cc3ccccc3[nH]2)CC1	i	i	i	i	i	i	nt	nt
CC1CCC/C(=N/NC(=O)c2ccccc2-n2cccc2)C1 (centres undefined)	i	i	83	i	6.1	i	i	11
c1ccc(C2=Nc3c(ccc4ccccc34)C(c3ccncc3)=NN2)cc1	i	i	80	i	i	i	110	46
O=C(OCCN1CCOCC1)c1ccccc1	i	i	i	i	i	i	nt	nt
SMILES	hgDAF12 agonist	DAX1 inh-1	AHR act	ssDAF-12 act	hcDAF-12 act	DAX1 inh-2	AHR act confirm	PXR counter
CC(C)CCOc1cccc(C2c3c(oc4ccccc4c3=O)C(=O)N2CCCN2CCOCC2)c1 (centres undefined)	i	i	nt	i	i	i	nt	nt
O=C(N/N=C/c1c[nH]c2ccccc12)C1COc2ccccc2O1 (centres undefined)	i	i	92	i	i	i	72	nt
O=C(N/N=C/c1c[nH]c2ccccc12)c1cc(-c2cccc3ccccc23)n[nH]1	i	i	92	i	i	i	i	i
Fc1ccccc1-n1cc(-c2ccccc2)[nH]c1=S	i	i	i	i	i	i	nt	nt
CCc1c(C)c2c(C)nn(-c3ccccc3)c2[nH]c1=O	i	i	97	i	i	i	94	24
CCCc1c(C(=O)Nc2ccc(N3CCOCC3)cc2)cnn1-c1ccccc1	i	i	83.5	i	i	i	101.8	11.6
CC(C)NC(=O)C(=O)NCCN1CCN(C(=O)c2ccc(C(C)(C)C)cc2)CC1	i	i	i	i	i	i	nt	nt
N/C(=N\c1nc2ccccc2o1)NC(=O)c1ccccc1F	i	i	104	i	i	i	167	15
C/C(O)=C(\C#N)c1nc2ccccc2[nH]1	i	i	i	i	i	i	nt	nt
CCOc1ccccc1Oc1cn[nH]c1-c1ccc(OCC(=O)NN)cc1O	i	i	107	i	i	i	68	15
O=C(NNC(=O)c1ccccc1-n1cccc1)c1ccc(F)cc1	i	i	90.2	i	i	i	101.1	42.7
CC(=O)Nc1ccc(OCc2ccccc2)cc1[N+](=O)[O-]	i	i	nt	i	i	i	nt	nt
O=S(=O)(NCCCO)c1ccc2c(c1)Cc1cc(S(=O)(=O)NCCCO)ccc1-2	i	i	i	i	i	i	nt	nt
Cc1cc(CC(C)C)n(-c2nc3ccccc3c(=O)n2OCc2ccccc2)n1	i	i	87	i	i	i	99	74
CCCc1nn(C)c(C(=O)Nc2ccccc2)c1Cl	i	i	82	i	i	i	89	13
CC1(c2ccc3c(c2)OCCO3)NC(=O)N(CC(=O)Nc2c(F)cccc2F)C1=O (centres undefined)	i	i	i	i	i	i	nt	nt
COc1ccc2sc(-c3ccc(SC)cc3)c(-c3ccc(O)cc3)c2c1	i	i	80	i	i	i	84	19
Cc1cc(=O)n(CC(=O)O)c2ccccc12	i	i	i	i	i	i	nt	nt
COc1cccc(C(=O)O/N=C(\N)c2ccc([N+](=O)[O-])cc2)c1	i	i	79	i	i	i	75	nt
O=C(NCCc1ccncc1)Nc1cccc(Cl)c1	i	i	90	i	i	i	56	17
Cn1c(CCN2CCCCC2)nc2cc(NC(=O)Nc3ccccc3)ccc21	i	i	i	i	i	i	nt	nt
